Compounds without any hit were thinned out: in the full panel of roughly 83,000, 20% have a hit.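 Activity criterion: percent growth below 10, measured after cells in 96-well plates were exposed to a single compound concentration for 48 hours.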 Values without a mark were called inactive. The source made the active and inactive calls.

Among the test systems are SK-MEL-2 melanoma; EKVX NSCLC; SN12C renal; UO-31 renal; TK-10 renal; ACHN renal; CAKI-1 renal; A498 renal; CCRF-CEM leukemia; MOLT-4 leukemia; RPMI-8226 leukemia; OVCAR-8 ovarian; OVCAR-5 ovarian; OVCAR-4 ovarian; SK-OV-3 ovarian; IGROV1 ovarian; OVCAR-3 ovarian; HS 578T breast; NCI/ADR-RES ovarian.
Assay in all cases: NCI-60 one-dose screen, 48 h (100 = growth as untreated, 0 = no growth, -100 = all killed)
What all share (conditions): 10 µM unless noted

As to `O=C(/C=C/c1c(Cl)nc2sccn12)c1ccc(F)c(F)c1`, the growth in the test on SK-MEL-2 melanoma is 74.7%; in the test with EKVX NSCLC it was 74%; in the test with SN12C renal, 76.5%; with UO-31 renal it was 64%; in the test with TK-10 renal, 91.6%; in the test with ACHN renal it was 81.1%. For the same molecule, the growth is 81.2% in the test on CAKI-1 renal; 73.6% in the test with A498 renal; 71.7% in the test on CCRF-CEM leukemia; 66.7% with MOLT-4 leukemia; 55.6% with RPMI-8226 leukemia; 92.7% with OVCAR-8 ovarian. Besides, the growth was 76.2% in the test on OVCAR-5 ovarian; 79.4% in the test on OVCAR-4 ovarian; 71.3% with SK-OV-3 ovarian; 87.5% with IGROV1 ovarian; 81.7% in the test on OVCAR-3 ovarian; 73.3% in the test on HS 578T breast.
With `Cc1ccc(S(=O)(=O)NCC[C@@H]2C[C@H]2c2cc3ccccc3s2)cc1`, the growth in the test on SK-MEL-2 melanoma is 111%; in the test with EKVX NSCLC, 95%; with SN12C renal it was 91.6%; with UO-31 renal, 84%; in the test with TK-10 renal, 110%; with ACHN renal, 102%. Also, the growth is 79.6% in the test on CAKI-1 renal; 81.7% in the test with A498 renal; 96.4% in the test on CCRF-CEM leukemia; 92.6% in the test with MOLT-4 leukemia; 83.4% in the test on RPMI-8226 leukemia; 97.3% in the test with OVCAR-8 ovarian. The growth was 106% in the test with OVCAR-5 ovarian; 78.3% in the test on OVCAR-4 ovarian; 107% in the test on SK-OV-3 ovarian; 101% in the test on IGROV1 ovarian; 101% with OVCAR-3 ovarian; 91.5% in the test on HS 578T breast. In addition, the growth in the test on NCI/ADR-RES ovarian was 96.9%.
On to `COc1ccc(N=Nc2ccc(O)c(=O)cc2)cc1`, for which the growth was 19.7% in the test on SK-MEL-2 melanoma; 4.69% (active) in the test with EKVX NSCLC; 6.7% (active) in the test on SN12C renal; 1.08% (active) in the test with UO-31 renal; 44.3% with TK-10 renal; 4.83% (active) in the test with ACHN renal. The growth with CAKI-1 renal was 11.1%; in the test with A498 renal, 82.4%; with CCRF-CEM leukemia, 15.8%; in the test on MOLT-4 leukemia it was -18.4% (active); with RPMI-8226 leukemia, 9.86% (active); in the test with OVCAR-8 ovarian, 9.87% (active). The growth was 47.8% in the test on OVCAR-5 ovarian; 31.8% in the test with OVCAR-4 ovarian; 16.5% in the test with SK-OV-3 ovarian; 15.1% in the test on IGROV1 ovarian; 16.2% with OVCAR-3 ovarian; 30.7% in the test with HS 578T breast. Moreover, in the test on NCI/ADR-RES ovarian, the growth is -29% (active).
Turning to `COc1cccc(-c2nc3sccn3c2-c2ccnc(NCCNS(=O)(=O)c3ccc(C(F)(F)F)cc3)c2)c1`, the growth is 47.5% with SK-MEL-2 melanoma; 40.4% with EKVX NSCLC; 40.7% with SN12C renal; -23.8% (active) in the test on UO-31 renal; 49.2% with TK-10 renal; -60.2% (active) in the test with ACHN renal. For the same molecule, the growth with CAKI-1 renal was 34.5%; in the test with A498 renal, 18.9%; in the test with CCRF-CEM leukemia, 22.6%; in the test with MOLT-4 leukemia, 13.7%; with RPMI-8226 leukemia, 3.52% (active); in the test with OVCAR-8 ovarian it was 27.1%. The growth was 88% in the test on OVCAR-5 ovarian; 16.3% with OVCAR-4 ovarian; 40.5% in the test on SK-OV-3 ovarian; 45.2% with IGROV1 ovarian; 40.7% in the test with OVCAR-3 ovarian; 30.5% in the test on HS 578T breast. Moreover, the growth in the test with NCI/ADR-RES ovarian was 19.9%.
Regarding `OC(COc1ccccc1Cl)COc1ccccc1Cl`, the growth was 107% in the test on SK-MEL-2 melanoma; 106% in the test on EKVX NSCLC; 97% with SN12C renal; 82.1% with UO-31 renal; 102% in the test on TK-10 renal; 97.3% with ACHN renal. Moreover, the growth was 106% with CAKI-1 renal; 85.2% in the test with A498 renal; -46.3% (active) in the test with CCRF-CEM leukemia; 92.3% in the test with MOLT-4 leukemia; 81.5% with RPMI-8226 leukemia; 109% in the test with OVCAR-8 ovarian. Besides, the growth with OVCAR-5 ovarian was 81.9%; in the test on OVCAR-4 ovarian, 105%; with SK-OV-3 ovarian it was 107%; in the test on IGROV1 ovarian, 96.7%; with OVCAR-3 ovarian, 118%; with HS 578T breast it was 102%.
For the molecule `Nc1n[nH]c2cc(F)c([C@@H]3Nc4c(F)cc5[nH]ncc5c4[C@H]4C5CCC(C5)[C@@H]34)cc12` (stereo not given in full), the growth is 43.5% in the test with SK-MEL-2 melanoma; 63.2% with EKVX NSCLC; 17.3% in the test with SN12C renal; 36.5% in the test with UO-31 renal; 76.3% with TK-10 renal; 24.4% in the test on ACHN renal. Also, the growth was 6.94% (active) in the test on CAKI-1 renal; -38.9% (active) in the test with A498 renal; 17.8% with CCRF-CEM leukemia; 14.8% in the test on MOLT-4 leukemia; 5.57% (active) in the test on RPMI-8226 leukemia; 29.2% in the test on OVCAR-8 ovarian. The growth with OVCAR-5 ovarian was 35.1%; in the test on OVCAR-4 ovarian, 44.2%; with SK-OV-3 ovarian, 34%; in the test with IGROV1 ovarian, 17.2%; in the test on OVCAR-3 ovarian, 8.71% (active); in the test on HS 578T breast it was 26.8%. The growth in the test with NCI/ADR-RES ovarian is 11.8%.
Consider `COc1cc(OC)cc(C2CC(=O)Nc3c2c(C)nn3-c2nc3ccccc3[nH]2)c1` (stereo not given), for which the growth in the test with SK-MEL-2 melanoma was 38.4%; with EKVX NSCLC, 17.7%; in the test on SN12C renal, 20%; in the test with UO-31 renal, 13.1%; in the test on TK-10 renal it was 24.2%; with ACHN renal, 19.3%. For the same molecule, the growth in the test with CAKI-1 renal was 30.3%; in the test on A498 renal, -10.1% (active); in the test on CCRF-CEM leukemia, 4.69% (active); in the test on MOLT-4 leukemia, -8.06% (active); in the test with RPMI-8226 leukemia, -8.64% (active); in the test with OVCAR-8 ovarian, 17.8%. Also, the growth is 50.2% with OVCAR-5 ovarian; 42.4% in the test on OVCAR-4 ovarian; -2.88% (active) with SK-OV-3 ovarian; 14.6% with IGROV1 ovarian; 7.11% (active) in the test on OVCAR-3 ovarian; 27.1% in the test on HS 578T breast. For the same molecule, the growth in the test on NCI/ADR-RES ovarian is 64.3%.
As for `CN(C)CCCn1c(=O)c2ccccc2c2ccccc21`, the growth in the test with SK-MEL-2 melanoma was 83.7%; in the test on EKVX NSCLC, 107%; in the test with SN12C renal, 50.6%; in the test with UO-31 renal it was 53.6%; in the test with TK-10 renal, 79.3%; with ACHN renal, 42.2%. Further, the growth in the test on CAKI-1 renal is 79.8%; in the test with A498 renal, 104%; in the test on CCRF-CEM leukemia it was 49.9%; with MOLT-4 leukemia, 51.6%; in the test on RPMI-8226 leukemia, 59.9%; in the test on OVCAR-8 ovarian it was 49.8%. For the same molecule, the growth in the test on OVCAR-5 ovarian is 73.3%; with OVCAR-4 ovarian, 86.3%; with SK-OV-3 ovarian, 92.3%; in the test with IGROV1 ovarian, 56.2%; with OVCAR-3 ovarian, 96.5%; with HS 578T breast, 79.3%. Moreover, the growth in the test on NCI/ADR-RES ovarian is 78.3%.

For the origin of these results see PubChem BioAssay (NCI).
